Unmarked numbers belong to inactive results. Results filed as inconclusive are left out. The source made the active and inactive calls. Unless noted, calls come from the whole dose curve; as a rule, active = well fitted curve in the direction sought with a large enough effect; inconclusive = small, poorly fitted or top-dose-only effect, or effect the other way, or another doubt; inactive = no such curve, though single readings can be large or run the other way.
Test: Inducers of the Endoplasmic Reticulum Stress Response (ERSR) in human glioma: Validation (AID 504836); note: 0% is about no effect
Conditions: human glioma cells, ER stress response reporter; series mostly up to 38.3 µM; activation: at the top concentration
Summary of the method: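 Stably transfected U87-MG glioma cells carrying a GRP78-based luciferase sensor; 16 h compound incubation. Luminescence end-point read 10 min after Bright-Glo addition at room temperature.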

Row | Structure (SMILES) | activation [%]
1 | CC(=O)/C=C1\C(=O)N(C)c2ccccc21 | -2.48
2 | O=C1Cc2c([nH]c3ccc(Br)cc23)-c2ccccc2N1 | -0.332
3 | O=C1NC(=O)/C(=C/c2ccc3nccnc3c2)S1 | -4.44
4 | Cc1ccc(S(=O)(=O)/C=C/C#N)cc1 | -11.7
5 | Cc1ccc(O)c(N=Nc2ccccc2)n1 | -10.6
6 | CC12C(=O)OC(=O)C1(C)C1CCC2O1 (stereo not drawn) | -7.02

Test: qHTS for Inhibitors of the Functional Ribonucleoprotein Complex (vRNP) of Lymphocytic Choriomeningitis Arenaviruses (LCMV): Viability assay - alamar blue signal for LCMV Primary Screen (AID 1347085; calls by dose curve; tested in HEK293 reporter line; note: nearly all actives have a fitted effect of over 80% in size; note: potency is the fitted concentration of half-maximal effect; for activity change, negative = lower viability: % is set by controls: 0 for no effect and ±100 for the full control effect)
Conditions: alamar blue viability counter-screen, LCMV vRNP screen cells; series mostly up to 57.5 µM; activity change, negative = lower viability: at the top concentration

Row | Structure (SMILES) | Potency | activity change, negative = lower viability
7 | CN(C)c1ccc2cc(C(=O)N[C@@H](CCCN=C(N)CCl)C(=O)NCc3ccccc3)ccc2c1 | 34.3 µM (active) | 
8 | CCOC(=O)N[C@@H]1CC[C@@H]2[C@@H](C1)C[C@H]1C(=O)O[C@H](C)[C@H]1[C@@H]2C=Cc1ccc(-c2cccc(F)c2)cn1 | 5.44 µM (active) | 
9 | CCCCCC(=O)N[C@@H](c1ccccc1)[C@@H](O)C(=O)O[C@H]1C[C@@]2(O)[C@@H](OC(=O)c3ccccc3)C3[C@](C)(C(=O)[C@H](OC(C)=O)C(=C1C)C2(C)C)[C@@H](O)C[C@H]1OC[C@@]31OC(C)=O (stereo partly drawn) |  | -107%
10 | CC(=O)/C=C1\C(=O)N(C)c2ccccc21 |  | -24%
11 | O=C1Cc2c([nH]c3ccc(Br)cc23)-c2ccccc2N1 |  | -99.9%
12 | O=C1NC(=O)/C(=C/c2ccc3nccnc3c2)S1 |  | -106%
13 | CO[C@@H]1[C@@H](OC2OC(C)C(OC3CC(C)(O)C(OC(=O)CC(C)C)C(C)O3)C(N(C)C)C2O)[C@@H](CC=O)C[C@@H](C)C(=O)/C=C\C2O[C@H]2C[C@@H](C)OC(=O)C[C@H]1OC(C)=O (stereo partly drawn) |  | -4.95%
14 | Cc1ccc(S(=O)(=O)/C=C/C#N)cc1 |  | -12%
15 | CCCCCCCCc1ccc(CCC(N)(CO)CO)cc1 |  | -139%
16 | C=C1C(=O)OC2CC3(C)OC3CCC(C)=CC(OC(C)=O)C12 (stereo not drawn) |  | -7.27%
17 | CCC[C@H](N[C@@H](C)C(=O)N1[C@@H]2CCCC[C@H]2C[C@H]1C(=O)O)C(=O)OCC |  | -144%
18 | N#Cc1cc([N+](=O)[O-])c2sc(C(N)=O)[n+]([O-])c2c1 |  | -6.04%
19 | O=S(=O)(NCCNCC=Cc1ccc(Br)cc1)c1cccc2cnccc12 |  | -4.92%
20 | COc1c(O)c2c(=O)cc(OC)c3c4c(OC)cc(=O)c5c(O)c(OC)c6c(c(c1C[C@@](C)(O)[C@H]6C(C)=O)c23)c54 |  | 13.1% [at 24.7 µM]
21 | NS(=O)(=O)c1ccc(NC2=CC(=O)c3ccccc3C2=O)cc1 | 38.5 µM (active) | 
22 | CC(=O)O[C@@H]1[C@@H](O)C2OC3C=C(C)C(=O)[C@@H](O)[C@]3(CO)C1(C)C21CO1 (stereo partly drawn) | 0.316 µM (active) | 

Row | Structure (SMILES) | Potency | activity change, negative = lower viability
23 | Cc1ccc(O)c(N=Nc2ccccc2)n1 |  | -26.9%
24 | CC12C(=O)OC(=O)C1(C)C1CCC2O1 (stereo not drawn) | 11.2 µM (active) | 
25 | C[C@@]12C=Cc3occc3[C@H]1CC[C@@]13C[C@@H](CC[C@H]12)[C@@](O)(CO)C3 |  | 14.2%
26 | CC1(C)CC(=O)c2c(C(F)(F)F)nn(-c3ccc(C(N)=O)c(NC4CCC(OC(=O)CN)CC4)c3)c2C1 (stereo not drawn) | 0.769 µM (active) | 
27 | COc1ccc(CCOC2OC(CO)C(OC(=O)/C=C/c3ccc(O)c(OC)c3)C(O[C@H]3O[C@@H](C)[C@H](O)[C@@H](O)[C@H]3O)C2O)cc1O (stereo partly drawn) |  | 1.33%
28 | C=CC(=O)N1CCC[C@@H](n2nc(-c3ccc(Oc4ccccc4)cc3)c3c(N)ncnc32)C1 | 21.7 µM (active) | 
29 | COc1cc2c(NC3CCN(C(C)C)CC3)nc(C3CCCCC3)nc2cc1OCCCN1CCCC1 | 38.5 µM (active) | 
30 | CCOc1cc2c(c(F)c1OCC)C(=N)N(CC(=O)c1cc(N3CCOCC3)c(OC)c(C(C)(C)C)c1)C2 | 24.3 µM (active) | 
31 | CC1(C)CNc2cc(NC(=O)c3cccnc3NCc3ccncc3)ccc21 | 34.3 µM (active) | 
32 | C[C@@H]1CC=CC=CC=CC=C[C@@H](O[C@@H]2O[C@H](C)[C@@H](O)[C@H](N)[C@H]2O)C[C@@H]2O[C@](O)(C[C@@H](O)C[C@@H]3O[C@@H]3C=CC(=O)O1)C[C@H](O)[C@@H]2C(=O)O |  | -3.94%
33 | CC(C)(C)c1nc2c3cc[nH]c(=O)c3c3cc(F)ccc3c2[nH]1 |  | -17.4%
34 | COc1ccc(C(=O)/C=C/c2ccc(OC)cc2OC)c(O)c1 |  | -6.09%
35 | COC1CC2C=C(C)C=CC=CC(=O)NC(c3ccccc3)CC=CCCC(O)CC(=O)C2=C1O (stereo not drawn) |  | -104%
36 | CC(=O)OC[C@@H]1O[C@@H](n2ccc(=O)[nH]c2=O)[C@H](OC(C)=O)[C@H]1OC(C)=O | 4.85 µM (active) | 
37 | NC(=O)c1nnn(Cc2cc(Cl)c(C(=O)c3ccc(Cl)cc3)c(Cl)c2)c1N |  | -27.1%
38 | Cc1cccc(O)c1C |  | 9.16%
